APP 5UTR inh: APP translation inhibition; SH-SY5Y APP 5'UTR-luciferase reporter, luminescence; inhibition, % at 2 µM; hit rate 0.82% among 190,000;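 active means inhibition above a set limit, derived from the sample mean plus 3 SD, cut at about 45% in these data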
Ba/F3 V617F tox: lowers viability of Ba/F3 cells expressing EpoR and JAK2V617F; ATP luminescence; inhibition, % at 5.6 µM; hit rate 1.1% among 220,000; AID 1446;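 active means inhibition above the campaign mean plus 3 SD over all tested compounds, cut at about 24% in these data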;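 further: cytokine-independent growth of Ba/F3 cells driven by EpoR plus mutant JAK2; 0% = DMSO-treated cells and 100% = JAK inhibitor I control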
BaF3 parental: reduces parental Ba/F3 cell viability, JAK2V617F counter-screen. inhibition, % at 5.6 µM. CellTiter-Glo ATP luminescence. hit rate 1.1% among 220,000;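 active means inhibition above a per-campaign cutoff, the mean inhibition of all tested compounds plus 3 SD, cut at about 27% in these data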;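 further: 0% = DMSO wells and 100% = JAK Inhibitor I control wells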
IEC-6 tox: counter-screen for KLF5 inhibitors: cytotoxicity in IEC-6 cells. inhibition, % at 5 µM. IEC-6 cytotoxicity, luminescence viability. hit rate 0.78% among 290,000;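 further: 0% = plate median of test compound wells and 100% = cytotoxic reference compound wells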
KLF5 inh: inhibitors of KLF5 expression | inhibition, % at 5 µM | hit rate 0.23% among 290,000 | DLD-1 KLF5 promoter-luciferase reporter, luminescence;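 active means inhibition above a per-plate limit of that plate's mean compound inhibition plus 3 SD, cut at about 60% in these data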;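 further: 0% = DMSO wells and 100% = LY294002 at 200 µM; higher means less KLF5 promoter-driven luciferase light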
IEC-6 tox confirm: confirmation of cytotoxic compounds in rat IEC-6 intestinal epithelial cells | shares compounds with IEC-6 tox | IEC-6 rat intestinal epithelial viability, luminescence | inhibition, % at 5 µM | hit rate 63% among 1,900 | AID 1907;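 further: 0% = vehicle and 100% = reference cytotoxic drug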
* marks the source's active call; other numbers are inactive results; . = not tested or not shown. Only some compounds are listed: those with a hit (about 1.9% of all), similar ones and a draw of the others. Unless noted, no stated cut-off is given here; in the data, active means inhibition above about 22%; inactive means the rest.

SMILES	APP 5UTR inh	Ba/F3 V617F tox	BaF3 parental	IEC-6 tox	KLF5 inh	IEC-6 tox confirm
Cc1cc(S(=O)(=O)N2CCN=C2c2ccccc2)ccc1F	-7	1	3	1	-35	.
Cc1cc(NC(=O)c2cc(-c3ccncc3)nc3c(C)cccc23)no1	84*	41*	50*	60*	34	44*
Cc1cccc(C(=O)NNC(=O)C23CC4CC(CC(C4)C2)C3)c1O	.	.	.	37*	-21	5
CC(C)n1cnc2c(=S)nc[nH]c21	.	0	-3	1	-8	.
COc1ccc(NC(=O)Cc2nnc(SCC(=O)NC3CCCCC3)n2C)cc1	.	.	.	3	-21	.
CN(C)c1ccc(/C=C/c2ccc3c4ccccc4ccc3[n+]2-c2ccccc2)cc1	83*	101*	89*	65*	45	80*
Cn1nccc1C(=O)N1CCC(Cc2ccccc2)CC1	.	.	.	-8	-3	.
COc1ccc(N(CC(=O)Nc2cc(Cl)ccc2C)S(=O)(=O)c2c(C)noc2C)cc1	.	.	.	64*	43	44*
COc1cc2c(cc1OC)-c1c(OC)c(OC)cc3ccnc(c13)C2=O	15	47*	39*	29*	21	25*
Cc1cc(COc2ccccc2)oc1C(=O)O	.	.	.	4	-20	.
C/C(=N\NC(=O)CN(c1ccccc1)S(C)(=O)=O)c1ccccc1O	0	0	6	4	12	.
Cc1cc2nc(/C=C/c3cccnc3)[nH]c2cc1C	.	.	.	88*	6	59*
CN1/C(=C/C=C(C#N)C#N)C(C)(C)c2ccccc21	-6	-3	0	-1	1	.
COCCn1c(SCC(=O)c2c(-c3ccccc3)n(C)c3ccccc23)nnc1-c1ccncc1	-10	1	8	4	-25	.
CC(=O)C(C(c1ccccc1)c1c[nH]c2ccccc12)[N+](=O)[O-] (stereo unspecified)	.	.	.	32*	22	21
Nc1nn(-c2ccccc2)c(N)c1N=Nc1ccccc1	-3	64*	64*	34*	-115	40*
Cc1ccc(NS(=O)(=O)c2ccc3c(c2)NC(=O)CCS3)c(C)c1	.	.	.	3	-13	.
Cc1ccc(-c2csc3ncnc(N4CCN(Cc5ccccc5)CC4)c23)cc1	.	.	.	-7	-43	.
OC(COC(c1ccc(F)cc1)c1ccc(F)cc1)CN1CCCC(C(F)(F)F)C1 (stereo unspecified)	.	.	.	0	-15	.
Cn1ncc2c(O/N=C(\N)c3ccc(C(C)(C)C)cc3)ncnc21	.	75*	36*	93*	-30	21
CC(=O)c1cccc(NS(=O)(=O)c2ccc(-c3cnc(C4CC4)o3)cc2)c1	.	.	.	38*	22	38*
Cc1ccc(C)c(S(=O)(=O)/N=C2\C=C(NS(=O)(=O)c3ccccc3)C(=O)c3ccccc32)c1	.	.	.	-1	10	.
O=C(/C=C/c1ccccc1)Nc1cc(NC(=O)/C=C/c2ccccc2)cc(C(=O)O)c1	.	.	.	-4	-4	.
O=C(Oc1ccccc1-c1nnco1)c1ccc(Cl)cc1	-5	4	5	33*	-9	-6
COc1cc(C(=S)N2CCN(c3cccc(Cl)c3)CC2)ccc1O	6	3	9	28*	9	14
SMILES	APP 5UTR inh	Ba/F3 V617F tox	BaF3 parental	IEC-6 tox	KLF5 inh	IEC-6 tox confirm
O=C(c1ccc([N+](=O)[O-])o1)N1CCc2ccccc21	.	.	.	30*	-61	5
Cc1cc(-c2ccccc2)nc(N2CCN(c3ccccn3)CC2)n1	-11	2	1	26*	-25	41*
CCOC(=O)c1[nH]c(C)c(/C(O)=C2\C(=O)C(=O)N(CCN(C)C)C2c2ccc(C)o2)c1C (stereo unspecified)	6	6	6	25*	20	11
Cc1ccc(C)c(N2CCN(C(=O)c3ccc(CS(=O)(=O)c4ccccc4C)o3)CC2)c1	-11	1	8	4	5	.
CC(C)c1onc(C(=O)Nc2sc3c(c2C#N)CCC3)c1[N+](=O)[O-]	6	-3	0	2	-21	.
O=S(=O)(/C(=C/c1ccc(C(F)(F)F)cc1)c1nc2ccccc2[nH]1)c1ccccc1	60*	42*	11	53*	-8	48*
CCOC(=O)N1CCN(c2ncnc3c2[nH]c2ccc(OC)cc23)CC1	-6	4	9	6	-41	.
Cc1cc(C(=O)OCC(=O)NCc2ccco2)c(C)n1-c1ccc(F)cc1	75*	-1	4	45*	-4	57*
COc1cccc(C2=CC(c3ccccc3)n3nnnc3N2)c1 (stereo unspecified)	2	3	0	28*	21	32*
O=C(NNC(=O)c1ccc([N+](=O)[O-])o1)c1ccccc1	-12	-2	-4	2	-7	.
COC(=O)c1ccc(NC(=O)c2nc(S(=O)(=O)Cc3cccc(C)c3)ncc2Cl)cc1	.	.	.	43*	14	14
Cc1cc(NCc2ccccn2)n2ncc(-c3ccccc3)c2n1	.	0	6	84*	-41	31*
COC(=O)c1[nH]c2c(c1C)C(=O)CC(c1ccc(OC)cc1)C2 (stereo unspecified)	.	.	.	-4	1	.
CN(C)C(=O)c1cnc(-c2ccccc2)nc1-c1ccccc1	.	.	.	-5	-36	.
CCn1ncc(C2=NOC(C(=O)NCc3ccc(Cl)cc3)C2)c1C (stereo unspecified)	49*	21	11	83*	54	51*
CC(=O)Oc1c(/C=C(\C#N)C(N)=O)[nH]c2ccccc12	-7	0	6	0	-27	.
